Screens (PubChem BioAssay)
TDP1 cell CPT = DT40-hTDP1 cell growth loss with CPT; chicken DT40 Tdp1-/-;hTDP1 cells + 20 nM CPT, ATP luminescence, 48 h; Potency, µM (titrated, usually from 46.2 µM), without a hit: top-dose activity change, negative = growth inhibition, most hits filed as inhibitors; actives 12% (n = 420,000); AID 686979; note: potency is the fitted concentration of half-maximal effect; nearly all actives have a fitted effect of over 55% in size
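Chicken DT40 Tdp1-/- cells stably complemented with human TDP1 were seeded at 400 cells/well in medium containing 20 nM camptothecin, exposed to pin-transferred compounds, and grown at 37 °C for at least 48 hr. Viability was read as ATP luminescence.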
IL1B secr inh = inflammasome signaling inhibition, IL-1 beta readout. THP-1 LPS/ATP IL-1B secretion, AlphaLISA, 16 h; active compounds read low. activity change, % at 57.5 µM. actives 4.7% (n = 360,000). AID 743279; in the data active = activity change below about -50%; inconclusive = mostly about -30% to -49%
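THP-1 cells pretreated 1 hr with compounds (up to 57.5 uM final), then stimulated with LPS (250 ng/mL final) plus ATP (1.25 mM final); secreted IL-1B measured by AlphaLISA after 16 hr, decreased signal indicating inhibition.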
HT1080-NT tox = kills 2HG-producing HT-1080-NT fibrosarcoma cells. HT-1080-NT fibrosarcoma viability, CellTiter-Glo ATP luminescence, 48 h. Potency, µM (titrated, usually from 46.1 µM), without a hit: at the top dose activity, negative = less viability, actives largely listed as cytotoxic. actives 1.6% (n = 360,000);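 note: NT is the 2HG producing partner of a matched IDH1 knockdown line; potency is the fitted concentration of half-maximal effect; 0% = DMSO-treated cells and -100% = media-only wells without cells; nearly all actives have a fitted effect of over 55% in size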
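Read-out is CellTiter-Glo luminescence after 10 minutes at room temperature, following 48 hours' compound treatment of HT-1080-NT cells (750 cells/well, RPMI, 5% FBS, 37 degrees C).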
HT1080 IDH1KD tx = kills HT-1080 cells with IDH1 knockdown. actives 2% (n = 360,000). Potency, µM (highest dose often 46.1 µM), for inactives: at the top dose activity, negative = toxicity, usual class: cytotoxic. AID 686971. HT-1080 IDH1 knockdown viability, ATP luminescence, 48 h;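 note: potency is the fitted concentration of half-maximal effect; 0% = DMSO wells and -100% = cell-free medium wells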
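Assay cells: HT-1080 with IDH1 knockdown, 750 per well, RPMI/5% FBS. Exposure: 48 h at 37 °C following 2 h pre-incubation. Read: CellTiter-Glo luminescence; fitted concentration-response, curve class assigned.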
ELG1 DNA repair = ELG1-dependent DNA repair inhibition. actives 2.3% (n = 330,000). HEK293T ELG1-luciferase reporter, luminescence, 16 h; DNA damage induced by 5-fluorouridine. Potency, µM (series often up to 46.1 µM), for the others: at the highest dose activity change, negative = inhibition, actives largely listed as inhibitors. AID 504467; note: potency is the fitted concentration of half-maximal effect; nearly all actives have a fitted effect of over 55% in size
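Overnight (16 hr) co-exposure of 2,000 cells/well to 5-fluorouridine and compound at 37 °C preceded detection. Luciferase was quantified via ONE-Glo luminescence; loss of signal denotes inhibition.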
TDP1 cell noCPT = qHTS for Inhibitors of human tyrosyl-DNA phosphodiesterase 1 (TDP1): qHTS in cells in absence of CPT; Potency, µM (highest dose often 46.2 µM), without a hit: at the top dose activity change, negative = growth inhibition, actives largely listed as inhibitors; DT40 Tdp1-/- hTDP1 cells, no CPT, ATP luminescence, 48 h; actives 15% (n = 420,000); AID 686978, 2013; note: potency is the fitted concentration of half-maximal effect; nearly all actives have a fitted effect of over 55% in size
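Stably hTDP1-transfected Tdp1-null chicken DT40 cells were treated with library compounds minus camptothecin and grown for at least 48 hr at 37 °C, after which cellular ATP was quantified by luminescence.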
Numbers without * were called inactive; u = inconclusive; x = not tested or not shown. An excerpt weighted towards active compounds, which were near 19% of everything screened. Unless noted, calls come from the whole dose curve; as a rule, active = well fitted curve in the direction sought with a large enough effect; inconclusive = small, poorly fitted or top-dose-only effect, or another doubt; inactive = no such curve, though single readings can be large; an effect the other way counts as inactive or inconclusive. Unless noted, % is set by controls: 0 for no effect and ±100 for the full control effect.

SMILES	TDP1 cell CPT	IL1B secr inh	HT1080-NT tox	HT1080 IDH1KD tx	ELG1 DNA repair	TDP1 cell noCPT
Cc1cccc(CN2CCN(C(=O)CCl)CC2)c1	15µM*	-106*	-4%	u	u	16µM*
CCOC(=O)Cn1cnc2c(cnn2-c2ccc(OC)cc2)c1=O	-17%	-10	0%	4%	u	-8%
COc1ccc(S(=O)(=O)NCc2cccnc2)c2ccccc12	-2%	1	1%	-8%	4%	-19%
CN(CC(=O)Nc1cc(S(=O)(=O)N2CCCC2)ccc1Cl)Cc1cccs1	u	0	-12%	-4%	u	16µM*
O=c1cc(CNc2cc(C(F)(F)F)cc(C(F)(F)F)c2)nc2sccn12	u	-71*	u	u	-3%	u
Nc1c(C(=O)O)sc2nc(-c3ccccc3)c3c(c12)CCCC3	-8%	4	-4%	0%	6%	u
OCCN=c1cc(-c2ccccc2)oc2ccc(Cl)cc12	u	-70*	-30%	-26%	u	16µM*
COc1ccc(-c2ccc3oc(-c4ccc(OC)cc4)c(C#CC4(O)CCCCC4)c3c2)cc1	u	33	4%	9%	x	u
Cc1cnc(SCc2ccccn2)nc1C1CCCN(C(=O)c2ccc3c(c2)OCO3)C1 (configuration not stated)	21µM*	x	x	x	x	u
CC(=O)c1sc(Nc2nc3cc4c(cc3s2)OCO4)nc1C	-1%	36	22%	6%	u	u
CC(=O)Nc1sc(C)c(C)c1C(=O)OCC(=O)Nc1cc(S(=O)(=O)N2CCCCC2)ccc1Cl	-10%	-7	-2%	0%	u	0%
CC(=O)Nc1ccc(NC(=O)C(C)Sc2n[nH]c(=O)n2Cc2ccccc2)cc1 (configuration not stated)	-6%	-2	12%	2%	3%	-8%
Cc1ccc([C@H]2N[C@]3(CCCN(Cc4ccc(F)cc4)C3=O)[C@H]3C(=O)N(C)C(=O)[C@@H]23)cc1	u	-25	-5%	-6%	x	13µM*
O=C(O)[C@H]1CCCC[C@H]1C(=O)Nc1ccc(S(=O)(=O)N2CCOCC2)cc1	1%	15	-1%	2%	9%	12%
CC(C)CC(=O)Nc1nnc(S(=O)(=O)N(C)Cc2ccco2)s1	-5%	3	2%	0%	0%	-27%
O=C(C[C@H]1C/C=C\C[C@H](NC(=O)OCC2c3ccccc3-c3ccccc32)C(=O)OC[C@@H]2CCCN2C1=O)NCCO	4.1µM*	15	-1%	-5%	16%	5.8µM*
Cc1ccc(C(=O)CSc2nnc(C3CC3)n2C2CC2)s1	-6%	-19	-5%	7%	u	-24%
COc1ccc(C(C)(O)c2nc(-c3ccccc3OC)cs2)cc1 (configuration not stated)	9.2µM*	20	u	16µM*	x	13µM*
O=C(C[n+]1cccc(Br)c1)c1cccc([N+](=O)[O-])c1	-1%	x	x	x	x	-20%
Cc1ccccc1C(=O)Nc1cccc(NC(=O)c2ccc(F)cc2)c1	-18%	-50*	1%	-18%	-22%	u
O=C(N/N=C/c1ccccn1)c1ccc(N/N=C/c2ccccn2)cc1	1%	10	4%	14%	u	1%
COC(=O)C1=C(C)N(Cc2ccccc2)C(=NCc2cccc(C(F)(F)F)c2)N[C@H]1c1cccc(F)c1	6.5µM*	-104*	u	u	u	6.5µM*
Cc1ccc(CNC(=O)CS(=O)(=O)Cc2nc(-c3ccccc3C)oc2C)cc1	u	x	x	x	x	16µM*
Cc1cccc(N2C(=O)C(O)=C(C(=O)c3cccs3)C2c2ccc(Cl)cc2)n1 (configuration not stated)	0%	8	-4%	1%	u	u
C/C(=N/NC(=O)Cc1cccn1C)c1ccccc1	-2%	-17	1%	3%	-4%	-11%
SMILES	TDP1 cell CPT	IL1B secr inh	HT1080-NT tox	HT1080 IDH1KD tx	ELG1 DNA repair	TDP1 cell noCPT
C=CCn1c(SCC(=O)c2c(N)n(CCC)c(=O)n(C)c2=O)nnc1-c1ccncc1	6%	24	-1%	-4%	-8%	-12%
CC1=C(C(=O)NC2CCCc3c2cnn3-c2ccc(F)cc2F)OCCO1 (configuration not stated)	21µM*	8	-2%	-19%	u	4.1µM*
CC(C)(C)Sc1ccc([N+](=O)[O-])cc1C(=O)Nc1ccncc1	4%	-13	3%	-11%	u	-25%
CCNc1ncc2nc(-c3cc(F)cc(F)c3)c(=O)n(CCC#N)c2n1	-9%	x	x	x	x	2%
C[C@H](CO)N1C[C@H](C)[C@@H](CN(C)S(=O)(=O)c2ccccc2)Oc2ccc(NS(=O)(=O)c3ccccc3)cc2C1=O	u	-12	13%	10%	23µM*	-20%
COc1ccc(N2CCN(c3ncnc4scc(-c5ccccc5)c34)CC2)cc1	-15%	u	u	u	16µM*	16µM*
O=C(O)c1ccccc1[O-].O=C(O)c1ccccc1[O-].[Zn+2]	-6%	x	x	x	x	0%
Cc1cccc(N/N=C/c2ccccc2O)c1	23%	-9	u	u	u	-8%
CCCn1nnnc1SCC(=O)NC1CCCC1	6%	25	14%	5%	13%	5%
Cc1ccc(Cl)cc1NC(=O)c1cccc(OC(F)F)c1	-27%	-5	-10%	-11%	-7%	-23%
O=C(C[n+]1ccc2ccccc2c1)c1ccc2ccc3ccccc3c2c1	3.3µM*	u	u	u	x	4.1µM*
O=c1c(-c2cccc(Cl)c2)nc2cncnc2n1Cc1ccccc1Cl	22%	x	x	x	x	11%
CCNc1nc(NCC)nc(-n2cc(C(=O)c3cc(Cl)ccc3O)cn2)n1	u	x	x	x	x	10µM*
COc1cc(CNCCNC(=O)c2nonc2N)ccc1OCc1ccc(Cl)cc1	u	-95*	u	16µM*	-12%	21µM*
O=C(c1sc2ccccc2c1Cl)N1CCN(CCc2ccccn2)CC1	u	4	-11%	14%	0%	u
CCOC(=O)c1c(C)oc2c1c(C=NCC1CCCO1)c(O)c1ccccc12 (configuration not stated)	u	-21	9%	-4%	-3%	18µM*
O=C(Nc1nc2ccc(Cl)cc2s1)c1ccc(S(=O)(=O)N2CCCC2)cc1	-3%	x	x	x	x	-22%
COc1ccccc1N1CCN(S(=O)(=O)CCNC(=O)c2ccco2)CC1	3%	2	2%	5%	x	-1%
